# Hits are enriched below; roughly 6.6% of the tested compounds scored in any of these assays.
# RGS4 inhibitor – Inhibitors of Regulator of G Protein Signaling (RGS) 4: qHTS. Regulator of G-protein signaling 4 (Homo sapiens), P49798. Transcreener GDP fluorescence polarization, RGS4-accelerated GTP hydrolysis. Potency, µM (top dose mostly 114 µM), actives largely listed as inhibitors. 0.039% of 390,000 active; note: nearly all actives have a fitted effect of over 75% in size
# Target sequence (P49798 whole entry, looked up): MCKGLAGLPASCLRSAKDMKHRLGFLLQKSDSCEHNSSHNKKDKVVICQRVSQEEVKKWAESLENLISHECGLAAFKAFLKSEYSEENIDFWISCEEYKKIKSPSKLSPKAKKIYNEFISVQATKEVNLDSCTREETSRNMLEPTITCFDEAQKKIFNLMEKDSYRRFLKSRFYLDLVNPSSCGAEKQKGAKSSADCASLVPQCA
#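 MLSMR compounds (23 nl, pin-transferred) preincubated 10 min at room temperature with a 500nM (2x) first reagent, then RGS4 at 900nM (2x) plus Transcreener GDP mix added; fluorescence polarization (620/688 nm) read before and after 90 min at 30 °C.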
# KB-3-1 tox – qHTS assay for MDR1-selective chemotherapeutics: Primary screen using the parental adenocarcinoma cell KB-3-1 | AID 1347075, 2019 | Potency, µM (top dose mostly 46.1 µM), actives largely listed as cytotoxic | KB-3-1 viability, CellTiter-Glo ATP luminescence, 72 h | 1.4% of 400,000 active; note: nearly all actives have a fitted effect of over 60% in size
#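 KB-3-1 parental drug-naive adenocarcinoma cells in DMEM/10% FBS, incubated 72 h at 37 C with pin-transferred compounds across a concentration series. Viability by CellTiter-Glo luminescence; concentration-response curves fitted after normalization.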
# TSG101-PTAP inh – qHTS Assay for Iinhibitors of HIV-1 Budding by Blocking the Interaction of PTAP/TSG101; Tumor susceptibility gene 101 protein (Homo sapiens), Q99816; 340,000 tested, under 10 active; Fluorescence polarization, FITC-PTAP peptide / Tsg101 binding; Potency, µM (highest dose often 115 µM), usual class: inhibitors; AID 493005, 2010; active = well fitted inhibition curve with a large enough effect in the main read-out, with a control signal flat, not every such curve was filed as active; inconclusive = small, poorly fitted or top-dose-only effect, or effect the other way, or a change in a side signal; inactive = no such curve, though single readings can be large or run the other way
# Target sequence (Q99816 whole entry, looked up): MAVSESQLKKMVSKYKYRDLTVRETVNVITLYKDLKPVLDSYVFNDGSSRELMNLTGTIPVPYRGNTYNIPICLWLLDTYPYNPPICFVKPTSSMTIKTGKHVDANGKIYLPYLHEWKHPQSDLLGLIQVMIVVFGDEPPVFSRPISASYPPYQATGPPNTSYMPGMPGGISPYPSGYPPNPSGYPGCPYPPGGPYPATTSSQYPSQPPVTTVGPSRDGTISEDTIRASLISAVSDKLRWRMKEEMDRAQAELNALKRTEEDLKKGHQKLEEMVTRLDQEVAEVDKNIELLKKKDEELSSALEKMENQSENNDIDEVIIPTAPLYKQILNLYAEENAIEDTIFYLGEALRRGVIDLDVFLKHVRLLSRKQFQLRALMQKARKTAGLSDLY
#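 Fluorescence polarization binding of Tsg101 binding domain (10 uM final) to FITC-labeled PTAP peptide (50 nM final) in HEPES pH 7.5 buffer with NaCl, Tween 20, EDTA, TCEP. Compounds added before peptide; binding 20 min at RT.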
# SW480 rerep – A quantitative high throughput screen for small molecules that induce DNA re-replication in SW480 colon adenocarcinoma cells; SW480 DNA re-replication, Hoechst DNA content imaging, 48 h; Potency, µM (series often up to 46.1 µM), usual class: activators; 1.8% of 340,000 active; note: nearly all actives have a fitted effect of over 55% in size
#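 Readout is total intensity of Hoechst-stained nuclei, excited at 405 nm and collected at 500-530 nm. Compound treatment lasted 48 hr at 37 C in 5% CO2 before staining.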
# MCF10A rereplic – A quantitative high throughput screen for small molecules that induce DNA re-replication in MCF 10a normal breast cells; MCF 10A DNA re-replication, Hoechst nuclear intensity, 48 h; Potency, µM (series often up to 46.1 µM), most hits filed as activators; 2.9% of 350,000 active; note: nearly all actives have a fitted effect of over 50% in size
# KB-V1 MDR tox – qHTS assay for MDR1-selective chemotherapeutics: Primary screen using the drug-selected MDR subline cells KB-V1. KB-V1 MDR cells viability, CellTiter-Glo, 72 h. Potency, µM (top dose mostly 46.1 µM), actives largely listed as cytotoxic. 3.4% of 400,000 active; note: nearly all actives have a fitted effect of over 60% in size
#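 Potencies derive from concentration-effect curves fitted to normalized luminescence (CellTiter-Glo) of KB-V1 cells treated for 72 h at 37 degrees C in phenol-red-free DMEM containing 10% FBS.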
# Hits are given with their value; 0 = inactive; ? = inconclusive; - = not tested or not shown; ! = not active in a repeat; [ ] = remark or other dose. Unless noted, calls come from the whole dose curve; as a rule, active = well fitted curve in the direction sought with a large enough effect; inconclusive = small, poorly fitted or top-dose-only effect, or another doubt; inactive = no such curve, though single readings can be large; an effect the other way counts as inactive or inconclusive.
SMILES,RGS4 inhibitor,KB-3-1 tox,TSG101-PTAP inh,SW480 rerep,MCF10A rereplic,KB-V1 MDR tox
COc1ccc(CCn2c(=N)c(C(=O)NCCN3CCOCC3)cc3c(=O)n4ccccc4nc32)cc1OC,0,0,0,0,0,0
Cc1ccc2[nH]c(=O)c(CN(Cc3nnnn3Cc3ccccc3)C3CCCC3)cc2c1,0,0,0,0,0,0
O=C(N/N=C/c1ccc(F)cc1)c1sccc1OCc1ccc(F)cc1,?,?,0,9.2µM,7.31µM,7.31µM
CC(C)(C)c1ccc(C(=O)N2CCC(=O)N(C(COCc3ccccc3)Cc3ccccc3)CC2)cc1 (stereo not given),0,?,0,?,20.6µM,?
Cc1cccc(COCC(Cc2ccccc2)N2CCN(C(=O)c3cc(Cl)cc(Cl)c3)CCC2=O)c1 (stereo not given),0,?,0,18.4µM,23.1µM,0
Cc1ccc(NC(CNS(=O)(=O)c2ccc(Cl)cc2)c2ccccc2)cc1 (stereo not given),0,?,0,0,?,?
Cc1noc(C)c1CSc1nc2ccccc2nc1NS(=O)(=O)c1ccc(Cl)cc1,0[11.4 µM],?,0,0,2.6µM,?
CC(=O)N1CC=CC1(C)C(=O)NCc1cc(F)cc(C(F)(F)F)c1 (stereo not given),0,0,0,0,0,0
COc1cccc(-c2csc(N3CCN(C(=S)Nc4ccccc4Cl)CC3)n2)c1,0,0,0,0,0,0
Oc1ccc(-c2csc(-c3cccnc3)n2)c(O)c1,0,5.8µM,0,?,?,?
COC(=O)c1ccc(OCCCCN(C)Cc2ccccc2)cc1,0,?,0,0,18µM,0
Clc1ccc(-n2nnnc2Sc2ncnc3sccc23)cc1,0,?,0,6.5µM,10µM,?
O=C(CSc1nnc(-c2ccc(Cl)cc2)n1-c1ccccc1)N/N=C/c1ccccc1C(=O)O,0,0,0,?,0,0
COc1ccc(-c2sc3ccc(OC)cc3c2C#Cc2cncn2C)cc1,0,?,0,0,?,?
COc1ccccc1N(C)S(=O)(=O)c1ccc(C(=O)Nc2ccncc2)cc1,0,0,0,0,?,0
O=C(/C=C/c1ccco1)NC(=S)Nc1cccc(-c2nc3ccccc3o2)c1,?,?,0,9.2µM,3.7µM,8.2µM
Cc1ccccc1NC(=O)Cn1c(SCC(=O)Nc2ccc(F)cc2)nc2ccccc21,?,0,-,-,-,0
CCC(C)(C#CCN1CCCCC1)OCCC#N (stereo not given),0,0,0,18µM,0,0
CC1(C)Cc2nc3sc4c(=O)n(Cc5ccccc5)cnc4c3cc2CS1,0,0,0,0,?,8.2µM
CN(C)S(=O)(=O)c1ccc(NC(=O)c2cc(F)c(F)cc2Cl)cc1,0,0,0,0,0,23µM
CC1C2=C(CC(C)(C)CC2=O)NC2=C1C(=O)CC(C)(C)C2,0,0,0,0,5.8µM,0
CCOC(=O)c1c(NC(NC(=O)C(C)C)C(Cl)(Cl)Cl)sc2c1CCC2 (stereo not given),0,?,0,?,23µM,23µM
O=C(CC1Sc2ccccc2NC1=O)Nc1cccc(C(F)(F)F)c1 (stereo not given),0,0,-,-,-,?
CCC(C)Sc1cc(-c2nc3ccccn3c2NC2CCCCC2)ccc1OC (stereo not given),0,?,0,16µM,21µM,12µM!
CCc1ccc(-c2csc(NC(=O)C3CCCO3)c2C(=O)OC(C)C)cc1 (stereo not given),0,0,0,?,26µM,0
SMILES,RGS4 inhibitor,KB-3-1 tox,TSG101-PTAP inh,SW480 rerep,MCF10A rereplic,KB-V1 MDR tox
COCCCNc1nc2c(-c3ccc(C)cc3)nnn2c2ccccc12,0,0,0,0,?,0
CCOC(=O)CSc1cc(-c2ccccc2)nc2ncnn12,0,0,0,0,2.3µM,0
COc1ccccc1NC(=O)CSc1oc(-c2cccs2)nc1S(=O)(=O)c1ccccc1,0,0,-,-,-,0
COc1c(C)cc(S(=O)(=O)NCCc2c(C)[nH]c3ccccc23)c(C)c1C,0,?,-,-,-,0
Cc1noc(C)c1COc1cccc(C(=O)OC(C)C(=O)Nc2ccc3c(c2)OCO3)c1 (stereo not given),0,0,0,?,14.6µM,?
O=C(N/N=C/c1ccccn1)c1c[nH]c2ccccc12,0,0,0,0,0,0
CCC(C)(c1nnnn1-c1c(C)cccc1C)N(N=O)c1ccccc1Cl (stereo not given),0,?,0,-,?,18µM
Cc1ccc(S(=O)(=O)Nc2cc(Cl)c(O)c3ncccc23)cc1,?,?,0,5.2µM,?,?
CCCCCCSc1ccc([C@H]2N[C@@](Cc3ccccc3)(C(=O)OC)[C@H]3C(=O)N(C)C(=O)[C@@H]23)cc1,0,?,0,0[9.22 µM],0,16µM
CCOC(=O)CSc1nc2ccccc2c(=O)n1CC1COc2ccccc2O1 (stereo not given),0,0,0,0,0,0
Cc1cc(C)c(C#N)c(OCC(=O)c2ccc(Br)cc2)n1,0,0,0,?,?,5.8µM
CCN1CCOC(=O)C1CC(=O)Nc1cc(C)cc(C)c1 (stereo not given),0,0,-,-,-,?
COc1ccccc1C(=O)OCC(=O)Nc1ccc(N2CCCCC2)cc1,-,?,-,-,-,0
Fc1cccc(F)c1/C=C/c1ccc2ccccc2n1,0,0,0,-,0,?
Cc1ccc2sc(NC(=O)CSc3nc(C)cc(C)c3C#N)nc2c1,0,0,0,2.82µM,0,0
Cc1ccc(NC(=O)CN2C(=O)COc3ccc(S(=O)(=O)N4CCCCCC4)cc32)cc1C,0,-,-,-,-,-
Cc1ccc(NC(=O)c2cc(S(=O)(=O)N3CCc4ccccc43)cn2C)c(Cl)c1,0,-,-,-,-,-
CC(Oc1ccc(Br)cc1)C(=O)Nc1ccc(S(=O)(=O)NC2=NCCCCC2)cc1 (stereo not given),0,0,0,0,0,23µM
Cc1nn(Cc2ccccc2)c(C)c1C(=O)NCCN1C(=O)S/C(=C\c2ccccc2)C1=O,0,0,0,?,26µM,?
Cc1ccccc1-n1c(SCC(=O)N/N=C/c2sccc2C)nc2ccccc2c1=O,0,0,0,?,?,?
Cc1sc2ncnc(NCC(c3ccco3)N(C)C)c2c1C (stereo not given),0,0,0,0,0,18.4µM
O=C(CSc1nnc(-c2ccc3c(c2)OCO3)o1)Nc1ncc(Cl)cc1Cl,0,0,0,?,13µM,?
O=C(/C=C/c1ccc(C(F)(F)F)cc1)OC(C(=O)NC1CC1)c1ccccc1 (stereo not given),-,0,-,-,-,0

# Source: PubChem (National Center for Advancing Translational Sciences (NCATS))
